Hit rate of the full screen: of about 5,500 compounds, about 2,000 (36%) were called active. Not shown: some 18% with an inconclusive outcome. Rule as the data show it: active = normalized growth mostly below about 0.91 (no sharp cut-off); inconclusive = no clear call, values can overlap the other calls; inactive = mostly above about 0.92. Some of the results follow.
Assay: chemical genetic growth profiling, strain panel (AID 1159580);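 also: tested at 20 µM; growth read once vehicle control cultures reached saturation at 30 °C; 1 = growth at the plate median or of vehicle wells; lower values mean less growth of the strain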
Conditions: S. cerevisiae deletion strains, growth OD

Measured: normalized growth

CC(=O)c1ccc(S(=O)(=O)NC(=O)NC2CCCCC2)cc1
inactive: locus YAL040C, strain CLN3, hits give low values 1.06 | locus YER002W, strain NOP16, hits give low values 0.998 | locus YGR078C, strain PAC10, hits give low values 0.99 | locus YHR030C, strain SLT2, hits give low values 0.959 | locus YHR079C, strain IRE1, hits give low values 0.963 | locus YJL095W, strain BCK1, hits give low values 1.02 | locus YJR066W, strain TOR1, hits give low values 0.918 | locus YLR113W, strain HOG1, hits give low values 0.995 | locus YMR263W, strain SAP30, hits give low values 0.987 | locus YNL153C, strain GIM3, hits give low values 0.95 | locus YNL175C, strain NOP13, hits give low values 0.983 | locus YNL183C, strain NPR1, hits give low values 0.937 | locus YNL197C, strain WHI3, hits give low values 0.986 | locus YNL224C, strain SQS1, hits give low values 1.01 | locus YOR083W, strain WHI5 (second series), hits give low values 1 | locus YOR231W, strain MKK1, hits give low values 0.967 | locus YPL256C, strain CLN2, hits give low values 0.965

From PubChem BioAssay AID1159580 (chemical genetic matrix, 2015)
